The structures appear in SMILES notation. In all, about 46,000 compounds went through this assay and about 60 (0.1%) were called active. Not shown: some 3% with an inconclusive outcome. Only a selection was taken, and actives are over-represented in it overall. A number with no mark means an inactive call. Calls come from the whole dose curve; as a rule, active = well fitted inhibition curve with a large enough effect; inconclusive = small, poorly fitted or top-dose-only effect; inactive = no such curve, though single readings can be large or run the other way.
Potency is the fitted concentration of half-maximal effect.

A short description of this assay: Primary qHTS assay for Inhibitors of ovarian cancer metastasis using an organotypic tumor microenvironment (TME) model.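 For Potency: count of GFP cancer cells still attached after washing and fixation.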 Note: nearly all actives have a fitted effect of over 65% in size. The conditions noted are these: SKOV3ip1-GFP adhesion/invasion on 3D omental model, fluorescence; series mostly up to 45.8 µM; activity change, negative = inhibition: at the top concentration. The source says:
PI: Ernst Lengyel MD., Ph.D. Department of Obstetrics and Gynecology, Section of Gynecologic Oncology University of Chicago Medicine, Chicago, Illinois. The tumor microenvironment (TME) is a key determinant of metastatic efficiency. We performed a quantitative high-throughput screen (qHTS) of diverse medicinal chemistry tractable scaffolds (44,420 compounds) and pharmacologically active small molecules (386 compounds) using a layered organotypic, robust assay representing the ovarian cancer metastatic TME. This 3D model contains primary human mesothelial cells, fibroblasts, and extracellular matrix, to which fluorescently labeled ovarian cancer cells are added. Initially, 100 compounds inhibiting ovarian cancer adhesion/invasion to the 3D model in a dose-dependent manner were identified. Of those, eight compounds were confirmed active in five high-grade serous ovarian cancer cell lines and were further validated in secondary in vitro and in vivo biological assays. […] Specifically, NCGC00117362 and PP-121 inhibited ovarian cancer adhesion, invasion, and proliferation, whereas milciclib inhibited ovarian cancer invasion and proliferation. […] To evaluate the clinical potential of NCGC00117362, structure - activity relationship studies were performed. […] The three compounds identified have promise as therapeutics for prevention and treatment of ovarian cancer metastasis.
PROTOCOL TABLE (as described by Inglese J, Shamu CE and Guy RK. 2007) SEQUENCE No. (e.g., 1, 2, 3, etc.); […] (e.g., Cells, Incubation, Reagent, etc.); VALUE; DESCRIPTION. 1; Cells; 4 uL; primary human omental fibroblast, black, clear bottom, low base, 1536-well Aurora assay plate. 2; Incubation; 48 hr; 37C. 3; Cells; 3 uL; 1,200 SKOV3ip1-GFP cells. 4; Compounds; 23nL; acoustic dispenser. 5; Incubation; 2 hr; room temperature. 6; Incubation; 16 hr; 37C. 7; Wash; 5 uL; 1x PBS. 8; Fixing; 5 uL; 4% paraformaldehyde (PFA). 9; Incubation; 15 min; room temperature 10; Wash, 5 uL; 1x PBS. 11; Detection; Fluorescence, excitation filter 488 nm, emission filter 509 nm. NOTES (numbers refer to Sequence numbers above) 1. For the 1,536-well format, 40 primary human omental fibroblasts and 400 mesothelial cells were seeded with 0.02 µg fibronectin and 0.02 µg collagen type I in 4 µL of growth media (2.3 mm2; Supplementary Fig. S1A). 2. Assay plates were incubated for 48 hours at 37 C. 3. After incubation, 1,200 SKOV3ip1-GFP were seeded in 3 µL of serum-free media (growth media minus FBS) on top of primary human omental cells. 4. Compounds or controls were added to each well immediately after the addition of the cancer cells. Compounds were screened in four doses (0.36-46 µmol/L), and the plates contained the positive control (Tomatine) in eight doses (0.035-75 µmol/L) and DMSO (equal volume controls) 5 - 6. The plates were incubated at room temperature for 2 hours and then at 37 degrees C for 16 hours. 7 - 10. Following incubation, the media were aspirated and each well washed with PBS (5 µL) and then fixed with 4% paraformaldehyde (PFA; 5 µL). After 15 minutes, the PFA solution was aspirated, PBS (5 µL) was added. 11. The number of GFP-labeled cells analyzed using a fluorescent cytometer TTP LabTech Acumen eX3 using 488 nm excitation filter and 509 nm emission filter. Data was normalized to the DMSO treated for negative and Tomatine treated wells for positive control. REFERENCES: Inglese J, Shamu CE and Guy RK, Reporting data from high throughput screening of small molecule libraries, Nature Chemical Biology, 2007, 3(8): 438-441. doi.org/10.1038/nchembio0807-438. Yasgar A, Shinn P, Jadhav A, Auld DS, Michael S, Zheng W, Austin CP, Inglese J and Simeonov A, Compound Management for Quantitative High-Throughput Screening. J. Assoc. Lab. Auto., 2008, 13: 79-89. doi: 10.1016/j.jala.2007.12.004.
(In general: Quantitative high-throughput screening tests each substance at several concentrations.)
`CCN(CC)CCCCNc1ncc2c(n1)N(C)C(=O)N(c1c(Cl)c(OC)cc(OC)c1Cl)C2`: the “activity change, negative = inhibition” value is -3.35%. Consider `COc1ccc(C2CC(=O)Nc3c2c(=O)nc2c(C)cccn32)cc1OC` (configuration not stated), for which the “activity change, negative = inhibition” value is 12.3%. Take `CCOC(=O)c1nc(Nc2ccc(C(=O)OC)cc2)c2ccccc2n1`: the “activity change, negative = inhibition” value is -4.43%. For the compound `COc1ccc(/C=C/c2nc(C#N)c(NCc3ccc(F)cc3)o2)cc1OC`, the compound was classed as inactive.

`CCCCNC(=O)C1CCCN(c2nnc(C)c3c(C)n(-c4ccc(Cl)cc4)nc23)C1` (configuration not stated): the “activity change, negative = inhibition” value is 4.38%. Still for that read-out and setting: in the case of `Cc1ccc2c(=O)c(C(=O)c3ccc(F)cc3)cn(CC(=O)NC3CCCCC3)c2n1` it was 6.33%. In the case of `COc1ccc(CN2CCc3nc(Nc4ccccc4)ncc3C2)c(OC)c1OC`, the result was inactive. As for `CCOc1cc(C2C(C(=O)OC)=C(C)NC3=C2C(=O)c2ccccc23)ccc1O` (configuration not stated), the “activity change, negative = inhibition” value was -5.14%.

In the case of `CCOC(=O)N1CCN([N+]([O-])=NOc2ccc([N+](=O)[O-])cc2[N+](=O)[O-])CC1`, the “activity change, negative = inhibition” value was -4.51%.

`CC(=O)c1ccc(N2CCN(c3nc4c(S(=O)(=O)c5ccccc5)nnn4c4ccc(Cl)cc34)CC2)cc1`: the “activity change, negative = inhibition” value was -7.59%. As for `Cc1cc(O)c(C(c2ccccc2)N2CCN(c3ccccc3F)CC2)c(=O)n1Cc1ccco1` (configuration not stated), the “activity change, negative = inhibition” value is -0.378%. For `O=C(CCC(=O)N1CC2CCCN2c2ccccc21)NCc1ccccc1Cl` (configuration not stated), the “activity change, negative = inhibition” value is -7.58%. In the case of `Cc1ccc2cccc(NC(=O)c3cccc4ccccc34)c2n1`, the “activity change, negative = inhibition” value is -4.99%. Regarding `Cc1ccccc1-c1nc2cc(NC(=O)c3cccc(OCCC(C)C)c3)ccc2o1`, the “activity change, negative = inhibition” value was 1.04%. The same measure, in the same setting: in the case of `CCOC(=O)N1CCc2c(sc3c2C(=O)NC(c2ccccc2F)N3)C1` (configuration not stated) it was -21.5%.

As for `Cc1nn(Cc2ccc(F)cc2)c(C)c1NC(=O)c1cc(CC(C)C)on1`, the compound was called inactive. Take `CC1=C(c2ccc(F)cc2)S(=O)(=O)N=C1N1CCC(C(=O)NCCc2ccccc2C)CC1`: the “activity change, negative = inhibition” value is -4.77%.

With `COc1ccc(C(=O)Nc2ccc3nc(N4CCCCC4)cc(C)c3c2)cc1OC`, the call was inactive.

`COc1cc(Cl)cn2c(-c3cccc(NC4CNC4)n3)cnc12`: the “activity change, negative = inhibition” value is 6.77%. As for `COc1ccc(-c2cc(C(F)(F)F)n3nc(-c4ccccc4)cc3n2)cc1OC`, the compound was classed as inactive.

As for `COc1cc(C=CC(=O)O)ccc1O`, the “activity change, negative = inhibition” value is 0.771%.

Consider `Cc1ccccc1CNC(=O)c1ccc(NC(=O)N2CCCCc3ccccc32)cc1`, for which the “activity change, negative = inhibition” value is -3.35%. On the same count and under the same terms, in the case of `CCN(Cc1ccccc1)C(=O)CCS(=O)(=O)c1ccc2c(c1)oc(=O)n2C` it was 8.58%. Regarding `CCN1CCN(c2cc(C)c3cc(NC(=O)c4cc(Cl)ccc4OC)ccc3n2)CC1`, the Potency was 3.55 µM (active). Turning to `CCC(C(=O)Nc1cccc(Cl)c1C)n1nc(-c2ccc(C)cc2)ccc1=O` (configuration not stated), the compound was classed as inactive.

With `COc1ccccc1CNC(=O)c1ccc(-n2c(C)cc3c2CCCC3)cc1`, the “activity change, negative = inhibition” value is 2.22%.

In the case of `COc1ccc(CCNCc2c(C(=O)O)c(C)n(Cc3cccc(C)c3)c2C)cc1OC`, the “activity change, negative = inhibition” value is -2.02%. On the same count and under the same terms, in the case of `Cc1ccc(C(=O)Nc2cc3c(cc2N2CCCC2)n(C)c(=O)c(=O)n3C)cc1` it was 6.74%; in that of `Cn1ccc2cc(S(=O)(=O)N3CCCC(C(=O)NCc4ccccc4F)C3)ccc21` (configuration not stated), -6.3%. Same read-out and setting: next, `COc1ccc(C2=CC(c3ccccc3Cl)n3nc(-c4ccc(Cl)cc4)nc3N2)cc1` (configuration not stated): 5.11%. On to `COc1cc(Cl)c(NC(=O)C(NS(=O)(=O)c2cccs2)C(C)C)c(OC)c1` (configuration not stated), for which the “activity change, negative = inhibition” value was 6.82%. Regarding `COc1cc(NC(=O)c2nn(-c3ccc(C)cc3)c(=O)c3c2c2ccccc2n3C)cc(OC)c1OC`, the “activity change, negative = inhibition” value was 2.39%. Still for that read-out and setting: in the case of `Cc1ccc(Cl)cc1NC(=O)NC1COc2ccccc2C1` (configuration not stated) it was -3.78%. The same measure, in the same setting: in the case of `COc1ccccc1CNC(=O)CS(=O)(=O)c1cccc2nsnc12` it was -9.2%.

As for `Cc1ccc(NC(=O)CCCn2c(=O)c3cccn3c3ccccc32)cc1Cl`, the call was inactive. Take `COc1ccc(Cn2ccc3nc(C)c(C(=O)Nc4ccc(C)c(F)c4)cc3c2=O)cc1`: the “activity change, negative = inhibition” value was 1.42%. `COc1ccc(NC(=O)C(=O)NCc2ccco2)cc1`: the “activity change, negative = inhibition” value is -4.16%. On the same count and under the same terms, in the case of `COc1ccc(C(=O)CSc2c(C(C)C)cnc3c2c(=O)n(C)c(=O)n3C)cc1` it was 2.29%; in that of `COc1ccc(-c2[nH]c3c(c2-c2c(-n4cccc4)n(C)c(=O)n(C)c2=O)c(=O)n(C)c(=O)n3C)cc1`, 6.37%; in that of `CCc1ccc(S(=O)(=O)c2nnn3c2nc(NCc2ccccc2OC)c2cc(Cl)ccc23)cc1`, 0.872%. On the same count and under the same terms, in the case of `Cn1c(SCC(=O)N2CCCc3ccccc32)ncc(C(=O)Nc2ccc(F)cc2)c1=O` it was -22.2%; in that of `CCCN1CCN(CCCNC(=O)Cn2nc(CC)n3c(cc4occc43)c2=O)CC1`, 0.82%.

As to `CCOc1ccc(-c2nonc2NC(=O)c2oc3ccc(C)cc3c2C)cc1OCC`, the “activity change, negative = inhibition” value was -20.8%. On the same count and under the same terms, next, `COc1ccccc1-c1nnc(SCC(N)=O)o1`: -1.31%. On to `Cc1ccc(NC(=O)c2oc3ccc(S(=O)(=O)N4CCCCC4)cc3c2C)cc1Cl`, for which the “activity change, negative = inhibition” value was -11.1%.

Consider `CCc1ccc(C=C2SC(=S)NC2=O)cc1`, for which the “activity change, negative = inhibition” value was -4.26%. On to `O=C(Cn1nc(C(F)(F)F)c2c1CCCC2)Nc1ccc(Cl)cc1`, for which the compound was classed as inactive.
